ELG1 repair inh: blocks ELG1-dependent DNA repair in HEK293T cells; HEK293T ELG1-luciferase reporter, luminescence, 16 h; DNA damage induced by 5-fluorouridine; Potency, µM (titrated, usually from 46.1 µM), for inactives: top-dose activity change, negative = inhibition, most hits filed as inhibitors; 330,000 compounds, 2.3% hits; further: potency means the concentration at half of the fitted maximal effect; nearly all actives have a fitted effect of over 55% in size
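Reporter activity after DNA damage by 5-fluorouridine is monitored. Compound-treated cells incubate 16 hr at 37 °C, then ONE-Glo is added for 30 min before luminescence reading.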
DT40 TDP1 no CPT: qHTS for Inhibitors of human tyrosyl-DNA phosphodiesterase 1 (TDP1): qHTS in cells in absence of CPT; 420,000 compounds, 15% hits; DT40 Tdp1-/- hTDP1 cells, no CPT, ATP luminescence, 48 h; Potency, µM (top dose mostly 46.2 µM), inactives show at the highest dose activity change, negative = growth inhibition, most hits filed as inhibitors; AID 686978, 2013; further: potency means the concentration at half of the fitted maximal effect; nearly all actives have a fitted effect of over 55% in size
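Cells were dispensed at 400 per well, compounds added by pin tool, plates incubated ≥48 hr at 37 °C, then CellTiter-Glo added for 30 min at room temperature before luminescence reading. Line: DT40 Tdp1-/- complemented with hTDP1; camptothecin omitted.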
HT1080 IDH1KD tx: kills HT-1080 cells with IDH1 knockdown | AID 686971 | 360,000 compounds, 2% hits | HT-1080 IDH1 knockdown viability, ATP luminescence, 48 h | Potency, µM (series often up to 46.1 µM), inactives show top-dose activity, negative = toxicity, hits mostly cytotoxic;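 further: potency means the concentration at half of the fitted maximal effect; 0% = DMSO wells and -100% = cell-free medium wells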
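Viability of IDH1-knockdown HT-1080 fibrosarcoma cells was assessed by CellTiter-Glo after 48 h at 37 °C with titrated compound; concentration-effect curves were classified by fit quality and response size.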
HT1080NT lethal: kills 2HG-producing HT-1080-NT fibrosarcoma cells; HT-1080-NT fibrosarcoma viability, CellTiter-Glo ATP luminescence, 48 h; Potency, µM (series often up to 46.1 µM), for inactives: top-dose activity, negative = less viability, most hits filed as cytotoxic; 360,000 compounds, 1.6% hits;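 further: NT is the 2HG producing partner of a matched IDH1 knockdown line; potency means the concentration at half of the fitted maximal effect; 0% = DMSO-treated cells and -100% = media-only wells without cells; nearly all actives have a fitted effect of over 55% in size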
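Viability of the 2HG-overproducing fibrosarcoma line after 48 hours of compound exposure at 37 degrees C was determined by luminescence with CellTiter-Glo, and concentration-effect curves were then fitted and categorized.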
IL1B secr inh: blocks inflammasome-driven IL-1 beta release | THP-1 LPS/ATP IL-1B secretion, AlphaLISA, 16 h; active compounds read low | activity change, % at 57.5 µM | 360,000 compounds, 4.7% hits | AID 743279; in the data active means activity change below about -50%; inconclusive means mostly about -30% to -49%
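Secreted IL-1B measured by AlphaLISA bead assay after 16 h compound exposure of THP-1 cells; compounds (final up to 57.5 uM) added 1 h before LPS (250 ng/mL) and ATP (1.25 mM) stimulation; lower signal means less secretion.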
TDP1 cell CPT: growth inhibition of DT40 Tdp1-/-;hTDP1 cells with camptothecin (screen for TDP1 inhibitors); chicken DT40 Tdp1-/-;hTDP1 cells + 20 nM CPT, ATP luminescence, 48 h; Potency, µM (top dose mostly 46.2 µM), for inactives: at the highest dose activity change, negative = growth inhibition, most hits filed as inhibitors; 420,000 compounds, 12% hits; AID 686979; further: potency means the concentration at half of the fitted maximal effect; nearly all actives have a fitted effect of over 55% in size
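Cell growth measured by CellTiter-Glo luminescence after a minimum 48 h, 37 C compound exposure with 20 nM CPT in Tdp1-knockout DT40 cells stably expressing hTDP1, seeded 400/well; qHTS titration format.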
Starred values were filed as active, the others as inactive; ? = inconclusive; / = not tested or not shown; [ ] = remark or other dose. In the library only some 19% were active in any assay of this set; here they are far more common. Unless noted, the call rests on the fitted dose curve; in most records, active means well fitted curve in the direction sought with a large enough effect; inconclusive means small, poorly fitted or top-dose-only effect, or another doubt; inactive means no such curve, though single readings can be large; an effect the other way counts as inactive or inconclusive. Unless noted, on the % scale 0 is the no-effect control and ±100 the full control effect.

SMILES	ELG1 repair inh	DT40 TDP1 no CPT	HT1080 IDH1KD tx	HT1080NT lethal	IL1B secr inh	TDP1 cell CPT
Cc1ccccc1NC(=O)CN1C(=O)C2C3CC(C(Br)C3Br)C2C1=O (centres undefined)	-9%	16µM*	-17%	-21%	-3	?
COc1ccccc1OCCCCN1CCC(C)CC1	-7%	-4%	6%	16%	7	3%
Cc1ccc(C(O)c2ccncc2)cc1 (centres undefined)	8%	?	-9%	3%	-11	?
c1ccc(CCn2c3ccccc3c3nnc(SCc4ccc5nonc5c4)nc32)cc1	-11%	16µM*	7.1µM*	?	-4	15µM*
COc1ccc(NC(=O)CCS(=O)(=O)c2nc(-c3cccs3)cc(C(F)(F)F)n2)cc1	/	5.2µM*	/	/	/	4.6µM*
COc1ccc(-n2cc(CN[C@H]3CCCCNC3=O)c(-c3cccc(F)c3)n2)cc1	?	5.8µM*	-1%	-15%	?	5.8µM*
CC1Cc2cc(S(=O)(=O)CCC(=O)NCc3ccccc3Cl)ccc2N1C(=O)C1CC1 (centres undefined)	/	7.3µM*	/	/	/	7.3µM*
CC1CCN(CC(=O)Nc2ccc(S(=O)(=O)N3CCCCC3)cc2)CC1	-9%	-25%	-3%	0%	0	?
COC(=O)C1=C(C(=O)OC)[C@@H]2N(C)c3ccc(OC)cc3[C@@]23C[C@@H](C(=O)OC)N(C(=O)c2ccc(Br)cc2)C3=N1	?	26µM*	?	23µM*	9	?
COC(=O)[C@@]1(Cc2ccccc2)[C@@H]2C(=CC(=O)[C@H]2CC(=O)C(=O)N(C)C)CN1C(=O)c1ccccc1	7.3µM*	8.2µM*	21µM*	16µM*	-105*	9.2µM*
O=C(CCn1c2c(c3ccccc31)CCCC2)NNC(=O)c1ccccc1C(=O)O	?	1%	-27%	-20%	-23	-3%
O=c1cc(SCc2ccccc2)nc[nH]1	/	-14%	-5%	1%	-80*	-11%
CC(CNC(=O)c1cc(COc2ccc3ncccc3c2)on1)c1ccccc1 (centres undefined)	10µM*	12µM*	?	?	-5	16µM*
COc1ccc(CNc2ccc3c(c2)ncn3C)cc1OC	-2%	?	16µM*	16µM*	34	?
COc1cccc(N2CCN(CC(=O)Nc3ccc(S(=O)(=O)N4CCCCCC4)cc3)CC2)c1	?	13µM*	-14%	0%	39	?
COc1ccc(Nc2nc(N)nc(CN3CCOCC3)n2)cc1	7%	?	2%	5%	-10	-30%
CC(C)(C)NC(=O)C(c1ccncc1)N(C(=O)c1csnn1)c1cccc2ccccc12 (centres undefined)	4%	-11%	-5%	1%	-1	7%
O=C(Nc1ccc(F)cc1F)c1csc(-c2ccncc2)n1	10%	-5%	0%	-7%	29	20%
COc1ccc(-c2cc(CCCC(=O)NCc3ccccn3)no2)cc1	?	16µM*	0%	-19%	1	?
CCCS(=O)(=O)N1CCCC(C(=O)NCCOC)C1 (centres undefined)	/	0%	/	/	/	2%
CC(NC(=O)c1cccnc1)c1nnc2n1CCN(Cc1ccc(F)cc1F)CC2 (centres undefined)	/	-18%	/	/	/	24%[9.04 µM]
COc1ccc(N(CC(=O)N2CCCC(C)C2)S(=O)(=O)c2c(C)nn(C)c2C)cc1 (centres undefined)	9%	-9%	0%	6%	5	2%
Cc1nc(N2CCCC2)ncc1C(=O)Nc1ccccc1	/	-10%	/	/	/	-28%
O=S(=O)(c1ccc2c(c1)CCC2)N1CCN(c2nc(-c3ccccc3)nc3ccccc23)CC1	/	-13%	/	/	/	-8%
CCOC(=O)C1=CCN(S(=O)(=O)c2ccc(C)cc2)C1c1cccc(Cl)c1 (centres undefined)	/	23µM*	?	-29%	-30	?
SMILES	ELG1 repair inh	DT40 TDP1 no CPT	HT1080 IDH1KD tx	HT1080NT lethal	IL1B secr inh	TDP1 cell CPT
Cc1nn(Cc2ccc(C(=O)N3c4ccc(F)cc4CCC3C)o2)c(C)c1Br (centres undefined)	-7%	16µM*	-26%	-25%	-6	21µM*
Cc1ccc(NS(=O)(=O)c2c(C(=O)N3CCCCCC3)c(C)n(C)c2C)c(C)c1	11%	-25%	-9%	8%	-11	?
c1ccc(-c2csc(N3CCSCC3)n2)cc1	?	2%	24%	19%	9	10%
Cc1cc(C)nc(N/C=C(\C#N)C(=O)c2cccc(CSc3ccccc3)c2)n1	/	-6%	/	/	/	?
COc1ccc(-n2c(COc3ccc(C)cc3)nnc2SCc2ccc(C#N)cc2)cc1	5%	?	?	-14%	-6	?
CCC1CN(CC(=O)NCc2cc(C)n(C)n2)Cc2cc(OC)ccc2O1 (centres undefined)	/	-3%	/	/	/	18%[9.04 µM]
COc1cc(C(=O)OCC(=O)NC2CCCCCC2)ccc1OCC(C)C	0%	3.3µM*	8%	11%	0	?
CCN(c1ccccc1C)S(=O)(=O)c1nnc(NC(=O)c2ccc(OC)c(OC)c2)s1	/	?	/	/	/	-22%
C=C[C@@H]1c2cc(C)ccc2N(S(=O)(=O)c2ccc(C)cc2)[C@H](c2ccccc2)C1(C#N)C#N	8%	10µM*	-26%	-18%	66	7.9µM*
CN(Cc1ccccc1)S(=O)(=O)c1ccc(NC(=O)c2cc(=O)c3ccccc3o2)cc1	/	16µM*	/	/	/	13µM*
Cc1ccc(NC(=O)Cn2nc(C(=O)O)c3ccccc3c2=O)cc1S(=O)(=O)N1CCOCC1	8%	-23%	0%	4%	-2	6%
O=C(Nc1cccnc1)C1CCN(S(=O)(=O)c2ccc(Cl)cc2)CC1	-2%	-18%	1%	-1%	18	-4%
COc1ccc(-c2[nH]c(-c3cccc(OC)c3)nc2SCC(=O)Nc2ccc3c(c2)OCO3)cc1	/	?	/	/	/	16µM*
CC(=O)NC(=S)Nc1ccc(S(=O)(=O)Nc2nc(C)cc(C)n2)cc1	?	1%	0%	15%	29	17%
O=C(Cc1cccc(NC(=O)C2CCN(C(=O)CCc3ccccc3)CC2)c1)Nc1cccc(C(=O)N2CCCCC2)c1	/	18µM*	-3%	-10%	11	?
COc1ccc(C(C#N)=Cc2cccc(OC)c2OC)cc1	/	23µM*	-9%	-8%	6	?
N/C(=N\OC(=O)Nc1ccccc1)c1ncc([N+](=O)[O-])s1	?	8.2µM*	21µM*	?	-64*	3.3µM*
CN(C)c1ccc(/C=C/C(=O)c2ccc(O)cc2)cc1	/	10µM*	1%	-14%	-106*	?
CC(=O)c1ccc(NC(=S)Nc2cccc3cnccc23)cc1	-20%	?	-3%	-12%	3	-10%
